The whole screen tested about 16,000 compounds, of which about 5,100 (32%) were called active. Another 25% or so got no clear call; they are omitted. The list shows a part of the results. A number with no mark means an inactive call. Calls follow the shape of the dose curve; as a rule, active = well fitted curve in the direction sought with a large enough effect; inconclusive = small, poorly fitted or top-dose-only effect, or effect the other way; inactive = no such curve, though single readings can be large or run the other way.
The molecules below were run against Cytochrome P450 3A4 (Homo sapiens) (UniProt P08684) (assay: Cytochrome panel assay with activity outcomes). Conditions: recombinant CYP, pro-luciferin dealkylation, luminescence, p450-cyp3a4; series mostly up to 57.1 µM; activity, negative = inhibition: at the top concentration.
Sequence of Cytochrome P450 3A4 (Homo sapiens) (P08684 whole entry, looked up): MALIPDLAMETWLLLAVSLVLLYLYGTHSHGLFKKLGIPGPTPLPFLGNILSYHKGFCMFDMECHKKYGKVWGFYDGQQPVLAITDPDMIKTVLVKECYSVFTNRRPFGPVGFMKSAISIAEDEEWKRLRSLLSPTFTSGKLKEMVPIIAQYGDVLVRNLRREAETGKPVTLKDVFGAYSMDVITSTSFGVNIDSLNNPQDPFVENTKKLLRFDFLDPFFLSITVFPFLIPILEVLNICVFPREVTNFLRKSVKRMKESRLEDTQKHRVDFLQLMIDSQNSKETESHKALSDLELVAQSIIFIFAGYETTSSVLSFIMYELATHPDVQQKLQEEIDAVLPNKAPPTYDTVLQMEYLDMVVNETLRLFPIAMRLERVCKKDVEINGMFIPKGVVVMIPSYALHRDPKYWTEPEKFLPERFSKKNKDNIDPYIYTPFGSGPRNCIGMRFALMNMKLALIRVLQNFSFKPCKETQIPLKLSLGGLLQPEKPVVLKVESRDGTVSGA
% is scaled to controls: 0 for no effect and ±100 for the full control effect.

SMILES | AC50 | activity, negative = inhibition
Cc1c(Cl)cccc1NC(=O)CCC(=O)NNC(=O)c1ccco1 |  | 1.8% [at 2.29 µM]
Cc1cnc(CNc2ncnc3ccc(-c4ccccc4C)cc23)cn1 | 3.98 µM (active) | 
Cc1cc(C(=O)N[C@H](c2ccccc2)[C@@]2(C)C[C@@H]2[C@@H](C)C(=O)Nc2ccc3ccccc3c2)n(C)n1 | 0.794 µM (active) | 
Cc1cccc(C)c1NC(=O)Nc1ccc(S(N)(=O)=O)cc1 |  | -9.51% [at 11.4 µM]
COc1ccc(CN2C(=O)CN(C3CCCCCC3)C(=O)C2c2ccc(OC)c(OC)c2)cc1 (stereo unspecified) | 1.58 µM (active) | 
O=C(Cn1c(SCC(=O)N2CCc3ccccc3C2)nc2ccccc21)NC1CCCC1 | 3.55 µM (active) | 
CC(C)(C)C(=O)[C@H]([C@@H](c1ccccc1)N1CCOCC1)N1CCOCC1 | 2.51 µM (active) | 
O=C(O)CSc1cc(-c2ccccc2)nc2ccccc12 |  | -1.98% [at 11.4 µM]
N[C@H](CCCC(=O)O)C(=O)O |  | -2.17%
CC1=N/C(=C\c2ccc([N+](=O)[O-])cc2)C(=O)N1c1ccc(Br)c(C)c1 | 2.82 µM (active) | 
OC(CCCN1CCCCC1)(c1ccccc1)c1ccccc1 |  | -25.9% [at 25.6 µM]
Clc1cc2c(c(CSC3=NCN(CC4CC4)CN3)c1)OCOC2 |  | -21.4% [at 11.4 µM]
COc1cc2nc(N(C)CCCNC(=O)[C@@H]3CCCO3)nc(N)c2cc1OC |  | -10.6% [at 25.6 µM]
Nc1nc(=S)[nH]c2c1C1(CCCC1)Cc1ccccc1-2 | 20 µM (active) | 
CC(C)Cc1nnc(NC(=O)c2ccc([N+](=O)[O-])cc2)s1 |  | 17.9%
O[C@H](C[C@@H]1CCCCN1)c1ccc2c(c1)oc1ccccc12 |  | -5% [at 11.4 µM]
COc1ccc2[nH]cc(CCNc3ccnc(-c4ccc(C(=O)N(C)C)cc4)n3)c2c1 | 3.16 µM (active) | 
CCn1c(SCC(=O)Nc2sc3c(c2C#N)CCC(C(C)(C)C)C3)nnc1-c1ccco1 (stereo unspecified) | inactive | 
O=C(NNc1nc2ccccc2s1)c1ccccc1F |  | -13.7%
N[C@H](C(=O)O)[C@H](OCc1ccccc1)C(=O)O |  | 7.73%
CCCOC(=O)c1ccc(NC(=O)c2cn(CC)c3nc(C)ccc3c2=O)cc1 |  | -9.88%
COc1ccc(OC)c2c(=S)c3ccccc3[nH]c12 | 7.94 µM (active) | 
NC[C@H](O)C1CCCCCCC1 |  | -5.4%
CCN(CC)c1ccc2c(Cl)cc(=O)oc2c1 | 25.1 µM (active) | 
CN1CCN(c2ncc3ncc(=O)n(-c4ccccc4)c3n2)CC1 |  | -3.73%
Cc1ccc2cc(C)c3nnc(SCC(=O)NCc4ccco4)n3c2c1 | 22.4 µM (active) | 

SMILES | AC50 | activity, negative = inhibition
N=C1[C@@H](O)[C@]2(I)c3ccccc3N3C(=N)[C@H](O)[C@@H]4c5ccccc5N1[C@@H]4[C@@H]32 |  | -8.09% [at 11.4 µM]
C(=Nc1cnc2ccccc2c1)c1ccc2ccccc2n1 |  | -12.4% [at 11.4 µM]
CCNc1ncc2nc(-c3cccs3)c(=O)n(Cc3ccc(F)cc3)c2n1 | 15.8 µM (active) | 
C[C@@H](C(=O)Nc1ccc2ccccc2c1)[C@H]1C[C@]1(C)[C@H](NS(=O)(=O)c1ccc(-c2ccccc2)cc1)c1ccccc1 | 10 µM (active) | 
Cc1ccc(C(=O)NCCNc2ccc(Cl)cc2[N+](=O)[O-])o1 | 6.31 µM (active) | 
C/C(C[n+]1ccccc1)=N\N=C(N)N |  | 2.37% [at 11.4 µM]
O=C(O)[C@@H]1[C@@H](C(=O)Nc2ncccn2)[C@@H]2C=C[C@@H]1O2 |  | -13% [at 11.4 µM]
CC(C)(CO)[C@H](O)C(=O)NCCCO |  | -2.39% [at 25.6 µM]
O=S(=O)(Nc1ccc(Cc2ccncc2)cc1)c1ccc(Cl)c(Cl)c1 | 0.398 µM (active) | 
Cc1ccc(N=Nc2c(O)ccc3cc(S(=O)(=O)O)ccc23)cc1 |  | -19% [at 11.4 µM]
CCCC(=O)Nc1nnc(CCN2CCCCC2)s1 |  | 1.59%
COc1ccccc1OCC(=O)NNC(=O)c1cnccn1 |  | 16% [at 2.29 µM]
O=C(c1cc(C(F)(F)F)cc(C(F)(F)F)c1)N1CCC[C@@]2(CCN(Cc3nccs3)C2)C1 | 3.16 µM (active) | 
COC(=O)c1c(C)nc2ccccc2c1C(=O)O |  | -0.306%
O=C(O)CCC(=O)Nc1ccc(C(=O)N2CCCCC2)cc1 |  | -1.59%
COc1ccc(CNc2cc(-c3cccnc3)ncn2)c(OC)c1 | 1.58 µM (active) | 
CN(Cc1ccco1)c1ccnc(-c2ccccc2C(F)(F)F)n1 |  | -0.303%
CNc1ccnc(-c2ccccc2CN(C)C)n1 |  | -20.8%
COc1cccc(Nc2ncc3nc(C)c(=O)n(Cc4cccs4)c3n2)c1 | 3.98 µM (active) | 
O=C(CCN1C(=O)/C(=C/c2cccc(Br)c2)SC1=S)NNC(=O)c1cccnc1 | 3.16 µM (active) | 
c1ccc2oc(C3=NCCN3)cc2c1 |  | -11.9%
COC(=O)Cn1cc(/C=N/NC(=O)c2ccc(C#N)cc2F)c2ccccc21 |  | -10.5% [at 2.29 µM]
CN(C)CCNC(=S)Nc1cccc(Cl)c1 |  | 21.6%
O=C(CCc1ccc(S(=O)(=O)NC2CCCCC2)cc1)N(Cc1ccccc1)Cc1ccccc1 | 3.16 µM (active) | 
CCc1c(C)c(C#N)c2nc3ccccc3n2c1N1CCN(c2cc(C)ccn2)CC1 |  | -1.59%
N#CCCn1c(=O)cnc2cnc(OCc3ccccc3)nc21 |  | -26.2%

SMILES | AC50 | activity, negative = inhibition
O=C(NCCN1CCOCC1)c1csc2c1CCCCC2 |  | -7.18% [at 2.29 µM]
CC(=O)c1ccc(OC(=O)C2c3ccccc3Oc3ccccc32)cc1 |  | 10.9% [at 2.29 µM]
CN1CCN(c2ncc3nc(-c4cccs4)c(=O)n(-c4ccccc4)c3n2)CC1 | 31.6 µM (active) | 
Clc1ccccc1-c1ccc2ncnc(NC3CCNCC3)c2c1 |  | -21.5%
COc1cc(C(=O)Nc2cc(C(F)(F)F)ccc2Cl)cc(OC)c1OC | 15.8 µM (active) | 
COc1cc(/C=C/C(=O)O)cc(S(=O)(=O)NCCCO)c1OC |  | -24.1% [at 11.4 µM]
CCOc1cc(S(=O)(=O)N(Cc2ccccc2)Cc2ccccc2)c(OCC)cc1-n1cnnn1 | 12.6 µM (active) | 
CC(CC(=O)O)(CC(=O)O)C(=O)O |  | -8.15% [at 11.4 µM]
COc1ccccc1CNc1ncnc2ccc(-c3cccnc3)cc12 | 2 µM (active) | 
CCc1cc2c(nc1CC)CCN(CC/C(C)=N/O[C@@H](C)c1cn([C@@H]3COC[C@@H]3O)nn1)C2 |  | -5.44% [at 11.4 µM]
CCOC(=O)CSc1nnc(NC(=O)c2cccc(S(=O)(=O)N3CCCCCC3)c2)s1 |  | -15.1% [at 2.29 µM]
COc1ccc(C(=O)CN2CCN(c3ccc(F)cc3)CC2)cc1OC | 28.2 µM (active) | 
COc1ccccc1OC[C@H](O)COC(N)=O |  | -11% [at 25.6 µM]
CCCn1nnnc1NC(=O)c1ccc(C)cc1Cl |  | -5.2%
Cc1ccccc1-c1cncnc1NCc1cccs1 | 0.501 µM (active) | 
N#Cc1cccc(-c2ccc3ncnc(NC4CCNCC4)c3c2)c1 |  | -28.7%
CC(NC(=O)Cn1cnc([N+](=O)[O-])n1)c1ccccc1 (stereo unspecified) |  | 0.0886%
[O-][N+](CCO)(CCO)c1ncnc2nc[nH]c12 |  | -0.379% [at 11.4 µM]
Cc1cc(C)c(-c2cc([C@H](C)O/N=C3/[C@H]4OC4[C@@H](O)[C@H]4[C@H]3CCn3c(=O)n(-c5ccccc5)c(=O)n34)on2)c(C)c1 (stereo partly specified) |  | -41% [at 11.4 µM]
Cc1oc(-c2ccccc2Cl)nc1CSCC(=O)NC1CC1 | 4.47 µM (active) | 
Cc1ccc(C)c(CN2C(=O)C3CCCN3c3ccc(S(=O)(=O)N4CCOCC4)cc32)c1 (stereo unspecified) | 11.2 µM (active) | 
OCCNc1nc2ccccc2[nH]1 |  | -4.38%
Cc1cc(C(F)(F)F)n2nc(-c3cnn(C)c3C(F)(F)F)c(Cl)c2n1 |  | -19%
CN1CCc2c(cc(O)c(O)c2Cl)[C@H](c2cccc(Cl)c2)C1 |  | 19.4%
O=C(OCc1ccccc1)/C(=C/c1ccc(Cl)cc1)NC(=O)c1ccccc1Cl | 0.178 µM (active) | 
O=C1/C(=C\c2ccccn2)SC(=S)N1Nc1ncc(C(F)(F)F)cc1Cl | 3.16 µM (active) | 

SMILES | AC50 | activity, negative = inhibition
C/C(=N/NC(=O)c1ccc(NC(=O)c2ccc(F)cc2)cc1)c1ccccc1 |  | 15.1% [at 0.457 µM]
Cc1ccc2cc3cc(C(=O)N4CCCCC4C)oc3nc2c1 (stereo unspecified) | 12.6 µM (active) | 
Cc1ccc(-n2c(N)c(C(=O)NCc3ccco3)sc2=S)cc1 | 25.1 µM (active) | 
COC(=O)c1ccc(NC(=S)NC2CCCCC2)cc1 | inactive | 
COc1cc(N=C(N)N=C(N)N)c2ncccc2c1 |  | -8.88% [at 11.4 µM]
CN(C)c1ccc(-c2nc(NCCc3cnc[nH]3)c3ccccc3n2)cc1 | 2.51 µM (active) | 
CCOCC(=O)Nc1cc(-c2cn3cccnc3n2)ccc1C |  | 24.8%
Cc1nn(Cc2ccccc2Cl)c(C)c1NC(=O)CCCn1nc(C)c([N+](=O)[O-])c1C | 2.51 µM (active) | 
Cc1nc(SCC(=O)Nc2c(C)n(C)n(-c3ccccc3)c2=O)nc(C)c1C |  | -4.78% [at 11.4 µM]
COc1ccc(-c2cc(C(F)(F)F)nc(NCc3cccnc3)n2)cc1 | 4.47 µM (active) | 
COc1ccc(-n2c(=O)cnc3cnc(Oc4cccc(Cl)c4)nc32)cc1 | 10 µM (active) | 
O=c1cnc2cnc(N3CCOCC3)nc2n1C1CC1 |  | 8.49%
Cc1ccc(C)c(S(=O)(=O)NCc2ccc(C(=O)N3CCC(Cc4ccccc4)CC3)cc2)c1 | 2.24 µM (active) | 
O=C(Nc1ccccc1Cl)c1ccccc1Cl |  | 1.04%
Cc1ccccc1OCC(O)Cn1c(NCc2ccccc2)nc2c1c(=O)[nH]c(=O)n2C (stereo unspecified) | 11.2 µM (active) | 
Cc1cccc(CNc2ccnc(-c3cccnc3)n2)c1 | 0.501 µM (active) | 
C1CCc2c(nc3nnnn3c2NC2CCCC2)C1 |  | -17.9%
NNC(=O)[C@@H](O)[C@H](O)[C@H](O)CO |  | 0.183% [at 11.4 µM]
CCOC(=O)c1c(C)[nH]c(C(=O)OCC(=O)NC2CCS(=O)(=O)C2)c1C (stereo unspecified) |  | -4.72%
COc1ccc2c(c1)CCCC21NC(=O)N(CC(N)=O)C1=O (stereo unspecified) |  | -13.8%
CSc1c(-c2ccccc2)nc2ccccc2c1C(=O)O |  | 4.08%
NNC(=O)CCSc1ccccc1 | 3.98 µM (active) | 
O=C(O)[C@H](Cc1ccc(O)c([N+](=O)[O-])c1)N1C(=O)c2ccccc2C1=O |  | 6.92% [at 11.4 µM]
